The source of these data is PubChem BioAssay.

The structures appear in SMILES notation. Calls of active or inactive are those of the source.

The nature of test [1]: anti-His antibody binders, primary screen, artefact control for SMM control protein annotation, biochemical, small-molecule microarray, 635 nm fluorescence (AID 1128).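 Further: score merges feature fluorescence with signal-to-noise for each printed compound spot.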 The conditions noted are these: anti-His Alexa647 antibody binding, higher = more signal.
The test system of test [2] is Human papillomavirus type 1a E7 protein (residues 1-88). The test can be described thus: HPV1a E7 small-molecule binders, primary screen, biochemical, small-molecule microarray, residues 1-88, 635 nm (AID 1129). The settings on record: small-molecule microarray binding, fluorescence 635 nm; higher = more signal.
Test [3] addresses Focal adhesion kinase 1 (Homo sapiens) (UniProt Q05397). The experiment in a line: small-molecule microarray binders of FAK, primary screen, biochemical, 635/667 nm fluorescence, BSA, DTT (AID 1130).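 Further: composite of spot emission at 667 nm and signal to noise over triplicate slides.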 The conditions noted are these: PTK2 binding, 635 nm fluorescence, higher = more signal.
In test [4] the test system is Fibrinogen (Alexa647-labelled). The experiment in a line: fibrinogen binders on compound microarrays, profiling panel, artefact control for SMM control-protein annotation, biochemical, small-molecule microarray, 635/667 nm fluorescence (AID 1131).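 Further: z-score merges 667 nm fluorescence with per-spot signal-to-noise over triplicate slides.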 The conditions noted are these: fibrinogen-A647 binding fluorescence, higher = more signal.
In test [5] the target is Follistatin (Homo sapiens) (UniProt P19883). The test can be described thus: follistatin binders on small-molecule microarrays, primary screen, biochemical, small-molecule microarray, 635/667 nm fluorescence (AID 1132). The conditions noted are these: FST binding, 635 nm fluorescence, higher = more signal.
Chain of Follistatin (Homo sapiens) (P19883 whole entry, looked up): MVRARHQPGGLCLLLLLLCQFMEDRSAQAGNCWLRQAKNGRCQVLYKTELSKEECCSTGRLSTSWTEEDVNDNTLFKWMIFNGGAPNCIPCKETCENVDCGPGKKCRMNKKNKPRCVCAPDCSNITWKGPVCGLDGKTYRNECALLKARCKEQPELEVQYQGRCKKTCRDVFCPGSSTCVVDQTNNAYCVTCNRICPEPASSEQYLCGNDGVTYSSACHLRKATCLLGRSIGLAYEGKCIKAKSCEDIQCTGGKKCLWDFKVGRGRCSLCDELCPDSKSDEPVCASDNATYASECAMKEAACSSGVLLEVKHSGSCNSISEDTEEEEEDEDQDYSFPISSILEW
Test [6] deals with Fibroblast growth factor 2 (Homo sapiens) (UniProt P09038). The test can be described thus: FGF2 binders on small-molecule microarrays, primary screen, biochemical, small-molecule microarray, 635/667 nm fluorescence (AID 1133). The settings on record: small-molecule microarray binding, FGF2, fluorescence 635/667; higher = more signal.
Chain of Fibroblast growth factor 2 (Homo sapiens) (P09038 whole entry, looked up): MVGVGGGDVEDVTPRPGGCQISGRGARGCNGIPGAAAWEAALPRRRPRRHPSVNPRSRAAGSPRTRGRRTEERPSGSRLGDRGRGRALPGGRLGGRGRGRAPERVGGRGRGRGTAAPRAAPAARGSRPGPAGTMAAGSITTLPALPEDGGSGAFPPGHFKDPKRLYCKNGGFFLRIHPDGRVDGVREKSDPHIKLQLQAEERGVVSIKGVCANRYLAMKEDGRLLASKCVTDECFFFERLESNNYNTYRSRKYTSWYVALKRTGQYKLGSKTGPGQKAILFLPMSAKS
Test [7] in a line: mitochondrial membrane potential change in A549 cells, profiling panel, cell-based, JC-1 fluorescence, basal, 24 h, 100 nL (AID 1138).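 Further: A549 lung adenocarcinoma cells under basal conditions with no added stimulus; test concentration not given here.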 The conditions noted are these: higher = more signal.
In test [8] the test system is Lefty1. The experiment in a line: Lefty1 binders on small-molecule microarrays, primary screen, biochemical, small-molecule microarray, 635/667 nm fluorescence (AID 1139). The conditions noted are these: small-molecule microarray binding, fluorescence 635/667; higher = more signal.
Test [9] deals with wheat germ agglutinin (Triticum aestivum), Alexa647-labelled. The experiment in a line: wheat germ agglutinin binders on compound microarrays, profiling panel, artefact control for SMM control-protein annotation, biochemical, small-molecule microarray, 635/667 nm fluorescence (AID 1140).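 Further: score merges 667 nm feature emission with signal to noise over triplicate slides.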 The conditions noted are these: WGA-A647 binding, 635 nm fluorescence, higher = more signal.

Test [10] concerns the target Luciferin 4-monooxygenase (Photinus pyralis) (UniProt P08659). The experiment in a line: firefly luciferase enzyme inhibitors, primary screen, biochemical, luminescence, purified enzyme, 2006 set (AID 1141).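 Further: cell-free assay with purified firefly luciferase at 100 ng per well in PBS; test concentration not given here.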 The conditions noted are these: SteadyGlo luminescence, 30 min, higher = more signal, called active from +8 up or from −8 down.

Chain of Focal adhesion kinase 1 (Homo sapiens) (Q05397 whole entry, looked up): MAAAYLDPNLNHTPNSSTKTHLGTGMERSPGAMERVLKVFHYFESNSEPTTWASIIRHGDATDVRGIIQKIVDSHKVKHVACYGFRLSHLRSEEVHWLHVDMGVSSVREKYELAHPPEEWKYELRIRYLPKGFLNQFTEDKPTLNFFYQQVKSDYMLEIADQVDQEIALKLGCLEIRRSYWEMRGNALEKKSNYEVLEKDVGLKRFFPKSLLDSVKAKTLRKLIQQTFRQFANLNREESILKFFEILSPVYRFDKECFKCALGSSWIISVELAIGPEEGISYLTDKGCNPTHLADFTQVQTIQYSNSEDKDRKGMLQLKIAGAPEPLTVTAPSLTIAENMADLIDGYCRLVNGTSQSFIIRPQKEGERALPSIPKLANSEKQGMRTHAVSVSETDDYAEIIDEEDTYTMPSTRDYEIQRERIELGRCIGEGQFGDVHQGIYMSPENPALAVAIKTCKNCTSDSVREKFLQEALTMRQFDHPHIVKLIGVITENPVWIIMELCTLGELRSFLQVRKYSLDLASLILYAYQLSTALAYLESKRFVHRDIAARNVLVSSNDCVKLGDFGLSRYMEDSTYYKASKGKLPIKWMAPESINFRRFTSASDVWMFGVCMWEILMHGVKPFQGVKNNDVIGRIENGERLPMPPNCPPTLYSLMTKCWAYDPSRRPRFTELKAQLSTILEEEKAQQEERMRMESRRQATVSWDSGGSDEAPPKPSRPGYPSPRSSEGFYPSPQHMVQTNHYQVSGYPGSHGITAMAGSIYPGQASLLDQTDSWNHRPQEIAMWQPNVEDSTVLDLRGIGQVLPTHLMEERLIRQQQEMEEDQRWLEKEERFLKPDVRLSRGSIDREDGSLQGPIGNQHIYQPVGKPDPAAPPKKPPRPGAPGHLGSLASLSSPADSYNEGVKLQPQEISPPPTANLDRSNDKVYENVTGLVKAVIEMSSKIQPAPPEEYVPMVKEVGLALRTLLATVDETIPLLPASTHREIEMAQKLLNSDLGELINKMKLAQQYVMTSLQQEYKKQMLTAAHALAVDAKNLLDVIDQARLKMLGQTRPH
Chain of Luciferin 4-monooxygenase (Photinus pyralis) (P08659 whole entry, looked up): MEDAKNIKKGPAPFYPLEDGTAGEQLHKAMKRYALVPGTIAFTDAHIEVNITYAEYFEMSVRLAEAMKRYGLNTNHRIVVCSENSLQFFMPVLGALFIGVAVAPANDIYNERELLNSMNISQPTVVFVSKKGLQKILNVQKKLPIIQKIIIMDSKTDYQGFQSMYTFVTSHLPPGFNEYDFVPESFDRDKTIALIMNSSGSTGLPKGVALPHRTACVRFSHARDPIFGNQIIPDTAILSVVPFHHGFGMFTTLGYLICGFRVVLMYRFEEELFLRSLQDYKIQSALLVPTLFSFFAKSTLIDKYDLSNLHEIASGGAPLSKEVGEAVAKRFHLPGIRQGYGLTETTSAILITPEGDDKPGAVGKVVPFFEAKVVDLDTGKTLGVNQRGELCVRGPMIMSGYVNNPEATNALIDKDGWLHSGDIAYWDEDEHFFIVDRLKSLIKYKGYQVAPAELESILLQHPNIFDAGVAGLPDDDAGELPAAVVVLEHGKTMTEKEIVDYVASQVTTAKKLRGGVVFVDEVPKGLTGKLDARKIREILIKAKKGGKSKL

As for `C=CCC(OC(C)=O)[C@@H]1[C@@H](N(Cc2cccc3ccccc23)C(=O)Cc2ccc(OC)cc2)c2cc(OCCCO)ccc2N1C(=O)Cc1ccc2ccccc2c1` (stereo not given in full), the composite z-score was -0.538 in [1]; -0.609 in [2]; -0.495 in test [3]; -0.331 in test [4]; 0.688 in test [5]; 0.182 in test [6]. The composite z-score was 0.353 in test [8] and 0.507 in [9]. In addition, the figures for the z-score in [7] and in test [10] were 0.309 and 0.969 (inactive), respectively.
Consider `COCCOC(=O)N1C(=O)[C@@]2(c3cc(C#Cc4ccc(OC)cc4)ccc31)[C@H](c1ccc(OCCO)cc1)N1[C@H](c3ccccc3)[C@H](c3ccccc3)OC(=O)[C@H]1[C@@H]2C(=O)NC[C@H](O)c1ccccc1`, for which the composite z-score was 1.2 in test [1]; 1.17 in test [2]; 1.32 in [3]; 0.941 in test [4]; 1.33 in test [5]; 1.19 in [6]. In addition, the composite z-score is 0.979 in test [8] and 1.05 in test [9]. In addition, the results for the z-score in test [7] and in test [10] were -0.936 and -0.563 (inactive), respectively.
Turning to `CCCNC(=O)[C@@]1(c2ccc([N+](=O)[O-])cc2)CC(=O)N(C(C)C)[C@@H]1c1ccc(CO)cc1`, the composite z-score in [1] is 0.736; in [2] it was 0.143; in test [3] it was 0.856; in test [4], -1.19; in test [5], -0.742; in [6] it was -0.914. Further, the composite z-score in test [8] was -0.844; in test [9], 1.19. Also, the figures for the z-score in test [7] and in [10] were -0.837 and -0.113 (inactive), respectively.
For the molecule `COCCOC(=O)N1C(=O)[C@@]2(c3ccccc31)[C@H](c1ccc(O)cc1)N1[C@H](c3ccccc3)[C@H](c3ccccc3)OC(=O)[C@H]1[C@@H]2C(=O)N1CCCCCCC1`, the composite z-score in test [1] stood at 2.71; in test [2], 1.21; in test [3], 0.791; in [4], 0.941; in test [5] it was 1.46; in test [6] it was 1.74. The composite z-score in test [8] stood at 1.72; in test [9], 1.43. Also, the z-score is -1.16 in [7] and 0.171 (inactive) in test [10].
Consider `[N-]=[N+]=NCc1ccccc1[C@@H]1OC(c2ccc(OCCCO)cc2)=N[C@]1(Cc1ccccc1N=[N+]=[N-])C(=O)O`, for which the composite z-score in test [1] amounted to 3.38; in [2], 1.23; in test [3] it was 0.334; in test [4], 1.04; in [5], 1.1; in [6], 0.626. The composite z-score was -0.132 in test [8] and 1.21 in [9]. The results for the z-score in [7] and in [10] were -0.652 and -5.68 (inactive), respectively.
`C[N+](C)(C)CCCCNC(=O)[C@H]1C[C@H]2C(=O)N[C@@H](Cc3ccccc3)C(=O)N2[C@H]1c1cccc(OCCO)c1`: the composite z-score in test [1] turned out to be 2.93; in test [2] it was 0.566; in test [3], 0.193; in [4], 0.578; in [5], 1.48; in test [6], 1.87. The composite z-score is 1.69 in [8] and -0.4 in [9]. Besides, the z-score is -0.243 in test [7] and -0.598 (inactive) in [10].
Take `O=C1C[C@@](C(=O)NC2CC2)(c2ccc([N+](=O)[O-])cc2)[C@@H](c2ccc(CO)cc2)N1C1CCCCC1`: the composite z-score is 2.79 in test [1]; 1.23 in test [2]; 0.333 in [3]; 0.122 in test [4]; 1.3 in test [5]; 1.64 in test [6]. The figures for the composite z-score in test [8] and in test [9] were 0.894 and 0.407, respectively. Besides, the z-score in test [7] is -0.282; in [10], 0.997 (inactive).
For `O=C1C[C@@](C(=O)O)(c2ccc([N+](=O)[O-])cc2)[C@@H](c2ccc(CO)cc2)N1C1CCCCC1`, the composite z-score in test [1] stood at 1.82; in [2], 1.23; in test [3] it was 0.54; in [4] it was 0.953; in [5], 1.01; in [6] it was 0.26. Further, the results for the composite z-score in test [8] and in [9] were 0.312 and 0.92, respectively. In addition, the z-score in test [7] was 0.57; in test [10] it was -1.81 (inactive).
On to `O=C(NCCN1CCOCC1)[C@@H]1c2ccccc2C(=O)N(Cc2ccccc2C(F)(F)F)[C@H]1c1ccc(CO)cc1`, for which the composite z-score in test [1] is -1.48; in [2], 0.0783; in test [3] it was -0.331; in test [4] it was -0.676; in [5] it was -0.2; in test [6], -0.0425. Also, the composite z-score was -1.24 in [8] and 0.708 in [9]. Further, the z-score in [7] was 2.63; in test [10] it was -0.676 (inactive).
Consider `[N-]=[N+]=Nc1ccccc1C[C@]1(C(=O)N2CCOCC2)N=C(c2ccc(OCCCO)cc2)O[C@H]1c1ccccc1N=[N+]=[N-]`, for which the composite z-score in test [1] was 2.37; in test [2] it was 1.19; in test [3] it was 1.08; in test [4], 0.96; in test [5], 1.41; in [6] it was 1.79. Besides, the composite z-score turned out to be 1.41 in [8] and 0.97 in test [9]. Moreover, the z-score was 0.268 in test [7] and -4.36 (inactive) in test [10].
In the case of `C=C(COC)/C(=C/C[C@@H](OC(C)=O)c1ccccc1OCCO)c1cnc2ccccc2c1`, the composite z-score worked out at 0.782 in test [1]; 1.06 in test [2]; 0.423 in test [3]; 0.0866 in test [4]; 1.43 in test [5]; 1.12 in test [6]. Besides, the composite z-score in test [8] amounted to 1.54; in [9], 1.2. Moreover, the z-score in test [7] is -0.159; in test [10] it was -1.47 (inactive).
Regarding `COc1ccc([Si](C)(C)[C@H]2[C@H](CC(=O)N3Cc4ccccc4C[C@H]3CO)O[C@@]3(C(=O)N(c4ccccc4)c4ccccc43)[C@@H]2C)cc1`, the composite z-score in test [1] came out at 1.27; in test [2] it was 1.19; in test [3], 0.0758; in test [4] it was 0.96; in test [5], 1.37; in test [6] it was 1.64. The composite z-score in [8] stood at 1.48; in test [9], 0.771. Also, the results for the z-score in test [7] and in [10] were 1.78 and 0.16 (inactive), respectively.
Turning to `[N-]=[N+]=Nc1ccccc1[C@@H]1OC(c2ccc(OCCCO)cc2)=N[C@]1(CCS(=O)(=O)c1ccccc1)C(=O)NCC(O)CO` (stereo not given in full), the composite z-score is 0.592 in test [1]; 0.794 in test [2]; 0.131 in [3]; 0.911 in [4]; 0.518 in [5]; -0.0365 in [6]. In addition, the values for the composite z-score in test [8] and in [9] were -0.285 and 1.02, respectively. Moreover, the z-score in test [7] is -0.298; in test [10], -9.87 (active).
With `COc1ccc(C(=O)Nc2cccc(CN3C(=O)[C@]4(O[C@H](CC(=O)N5Cc6ccccc6C[C@H]5CO)[C@@H]([Si](C)(C)c5ccc(OC)cc5)[C@@H]4C)c4ccccc43)c2)cc1`, the composite z-score was 1.17 in test [1]; 0.481 in [2]; 0.343 in [3]; 0.368 in test [4]; 1.39 in test [5]; 1.7 in test [6]. The composite z-score was 1.59 in [8] and -0.0276 in test [9]. In addition, the figures for the z-score in test [7] and in test [10] were -0.806 and 0.429 (inactive), respectively.
